Measured values: the supplement of paper PMC12067093, “Discovery and optimisation of a covalent ligand for TRIM25 and its application to targeted protein ubiquitination” (Chemical Science, 2025)
About 21,000 targets were measured; listed, in parts, are those with the largest changes and a random draw of the rest.

Compound: Cc1cc(ccc1-c1ccccc1)C(=O)N1CCCN(CC1)C(=O)CCl [compound 10]
Experiment: probe-labelled cysteine peptide fold change vs DMSO (competition) (log2 fold change); higher = less target engagement (more negative = stronger competition)
Conditions: 10 µM; THP-1; incubation time: 4 h
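Note: competitive profiling in live THP-1 cells: cysteine peptides tagged with an iodoacetamide desthiobiotin (IA-DTB) probe, intensity after compound treatment relative to DMSO-treated cells.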

Target	probe-labelled cysteine peptide fold change
GLRX_P35754_26_VVVFIKPTCPYCR (UniProt P35754)	-1.05
FHL2_Q14192_275_GFLTERDDILCPDCGK (UniProt Q14192)	0.0254
FOS_P01100_204_EKLEFILAAHRPACK (UniProt P01100)	0.0955
GSDMD_P57764_38_RVVQELDHGGEFIPVTSLQSSTGFQPYCLVVR (UniProt P57764)	0.275
FHOD1_Q9Y613_43_APTCSLDGALPLGAQIPAVHR (UniProt Q9Y613)	-0.105
GLA_P06280_56_FMCNLDCQEEPDSCISEK (UniProt P06280)	0.07
GFI1_Q99684_155_GAGLGLFCEPAPEPGHPAALYGPK (UniProt Q99684)	-0.225
HCK_P08631_241_LSVPCMSSK (UniProt P08631)	-0.0986
HAUS6_Q7Z4H7_662_VISDCECVPQK (UniProt Q7Z4H7)	0.0385
HK3_P52790_840_AAQLCGAGVAAVVEK (UniProt P52790)	0.169
GSPT1_P15170_464_TAGTICLETFK (UniProt P15170)	0.00954
GATD3B_A0A0B4J2D5_177_EFHQAGKPIGLCCIAPVLAAK<|>GATD3A_P0DPI2_177_EFHQAGKPIGLCCIAPVLAAK (UniProt P0DPI2)	-0.563
HLA-C_P04222_345+364_GGSCSQAASSNSAQGSDESLIACKA (UniProt P04222)	-0.638
GRN_P28799_178_CITPTGTHPLAK (UniProt P28799)	-0.279
GDAP2_Q9NXN4_148_TAAESSLYSCYR (UniProt Q9NXN4)	-0.0153
HERC2_O95714_1037_ISSCLDFEQHSR (UniProt O95714)	0.0441
HINT1_P49773_38_CLAFHDISPQAPTHFLVIPK (UniProt P49773)	0.0727
HEATR3_Q7Z4Q2_57_ECACAGLAR (UniProt Q7Z4Q2)	-1.43
HINT3_Q9NQE9_66+73_QDPGTELLHCENEDLICFK (UniProt Q9NQE9)	-0.386
HDAC6_Q9UBN7_539_PATEAELLTCHSAEYVGHLR (UniProt Q9UBN7)	-0.137
GSK3B_P49841_335_LTPLEACAHSFFDELRDPNVK (UniProt P49841)	0.133
GRHPR_Q9UBQ7_29_AADCEVEQWDSDEPIPAK (UniProt Q9UBQ7)	-0.563
GIT1_Q9Y2X7_576_KGVSASAVPFTPSSPLLSCSQEGSR (UniProt Q9Y2X7)	-0.316
GNB1_P62873_294_LLLAGYDDFNCNVWDALK (UniProt P62873)	0.0699
GFPT1_Q06210_264_VDSTTCLFPVEEK (UniProt Q06210)	-0.0167
GTF3C4_Q9UKN8_376_CVPLYHPYQK (UniProt Q9UKN8)	0.0788
GEMIN5_Q8TEQ6_82_VSGFTFSHHPGQYNLCATSSDDGTVK (UniProt Q8TEQ6)	0.193
GTF2B_Q00403_34+37_AGDMICPECGLVVGDR (UniProt Q00403)	0.105
